Assay results reported in PubChem BioAssay (NCI).
Compounds without any hit were thinned out: in the full panel of roughly 79,000, 15% have a hit. Unmarked numbers belong to inactive results. The source made the active and inactive calls. Rule as the data show it: active = growth inhibition above about 70%; inactive = the rest.

Legend:
[1] = NCI Yeast Anticancer Drug Screen. Data for the rad50 strain (AID 155);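 also: 0% = growth of vehicle-only cultures of the same strain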; details: S. cerevisiae rad50 strain growth inhibition; at 50.0 µM; stronger effect = higher value
Outline: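 Yeast carrying a defined DNA repair defect were exposed to test compounds, and growth was compared with vehicle-treated controls to give percent inhibition.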

[2] = NCI Yeast Anticancer Drug Screen. Data for the mec2-1 strain (AID 157); details: S. cerevisiae mec2-1 strain, at 50.0 µM, stronger effect = higher value
Outline: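 Compounds were applied to mec2-1 yeast cells. Their growth was then compared with that of vehicle-treated cultures to give growth inhibition.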

[3] = NCI Yeast Anticancer Drug Screen. Data for the sgs1 mgt1 strain (AID 161);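 also: 0% = growth of cultures given vehicle only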; details: S. cerevisiae sgs1 mgt1 strain, at 50.0 µM, stronger effect = higher value
Outline: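 Yeast cells carrying a defined DNA-repair defect were exposed to test compounds. Growth inhibition was measured relative to vehicle-treated controls.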

[4] = NCI Yeast Anticancer Drug Screen. Data for the cln2 rad14 strain (AID 165);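 also: 0% = growth equal to vehicle treated cultures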; details: S. cerevisiae cln2 rad14 strain, at 50.0 µM, stronger effect = higher value
Outline: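 Strain: cln2 rad14 yeast, altered in cell cycle control and DNA damage repair. Read-out: growth inhibition vs vehicle.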

[5] = NCI Yeast Anticancer Drug Screen. Data for the bub3 strain (AID 167); details: S. cerevisiae bub3 mutant strain, at 50.0 µM, stronger effect = higher value
Outline: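 Compounds were applied to a genetically altered yeast strain carrying a cell-cycle control defect. Growth inhibition was scored against vehicle-treated controls.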

[6] = NCI Yeast Anticancer Drug Screen. Data for the mlh1 rad18 strain (AID 175); details: S. cerevisiae mlh1 rad18 strain growth inhibition; at 50.0 µM; stronger effect = higher value
Outline: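 A repair-deficient yeast strain is exposed to test compound, and growth is scored relative to vehicle-treated controls.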

Compound	growth inhibition [1]	growth inhibition [2]	growth inhibition [3]	growth inhibition [4]	growth inhibition [5]	growth inhibition [6]
COc1cc(C2c3cc4c(c(OC(=O)c5ccccn5)c3CC3COC(=O)C32)OCO4)cc(OC)c1OC (stereo not given)	8.1%	10.1%	11.6%	-9.5%	13%	34%
Nc1nc2ccc3ccccc3c2c(=O)[nH]1	-4.35%	2.35%	-1.55%	-10.1%	-15.6%	12.7%
C(=C\c1ccc2ccc(/C=C/c3ccccc3)cc2c1)/c1ccccc1	-15.2%	14.7%	12.1%	-26.8%	8.25%	-17.1%
CN(C)CCCn1c2ccccc2c2cnccc21	0.5%	-10.9%	-17.6%	-54.5%	-48.2%	14.8%
CC([O-])=C1C(=O)c2ccccc2C1=O.CC([O-])=C1C(=O)c2ccccc2C1=O.CC[O-].CC[O-].[Ti+4]	19.4%	27.6%	55.4%	29%	37.8%	36.5%
CC(=O)OC12CC(C)C3(O)C4C=C(C)C(=O)[C@@]4(O)CC(CO)=C[C@H]3C1C2(C)C (stereo not given in full)	-4.3%	-6.15%	9.95%	5.35%	6.8%	2.05%
COCCCNC(=O)C1C(=O)C(=O)N(CCCOC)C1=O (stereo not given)	-2.35%	-3.45%	-15.8%	13.2%	-5%	-10.6%
COc1ccc(/C(=C/n2ccnc2)C(O)c2ccc(OC)c(OC)c2)cc1OC (stereo not given)	-16.5%	-11.8%	-31.8%	-2.25%	-2.8%	-11.3%
O=C(c1ccccc1C(=O)N1CCCO1)N1CCCO1	-0.45%	-8.3%	6.9%	-15.8%	6.15%	16.9%
O=C(CCc1ccc(O)c(O)c1)NCCc1cc(OCc2ccccc2)cc(OCc2ccccc2)c1	83.9% (active)	88.4% (active)	83.2% (active)	87.5% (active)	82.2% (active)	73.1% (active)
CCOC(=O)C(C(=O)OCC)c1cc(-c2cc3ccccc3o2)oc(=O)c1C#N	47.7%	20.5%	10.2%	15.8%	-4.15%	30.1%
COc1ccc(OC)c(CNc2ccc(C(=O)O)cc2)c1	11.4%	-1.25%	15%	-1.9%	6.75%	29.6%
CC1CCCC(C)C1CO (stereo not given)	3.65%	-31.6%	7.75%	22.7%	-17.8%	15.8%
CCN(CC)CCOC(=O)c1ccc(NC(=O)Nc2ccccc2[N+](=O)[O-])cc1	19.4%	5.5%	19.1%	16.6%	15.6%	14.8%
Cc1cccc(C)c1NCC1CO1 (stereo not given)	-17.4%	-14.3%	-6.3%	13.2%	-17.6%	-11.2%
C(/C=C/c1csnn1)=C\c1ccccc1	8.9%	8.85%	-4.2%	15.8%	2.35%	0.5%
S=C(OCCCCCn1cnc2c(=S)nc[nH]c21)Oc1ccccc1	-13%	16%	7.1%	-45.8%	-5.25%	-12.7%
Cc1cnc(NCCCCNc2ncc(C)c(-c3ccccc3O)n2)nc1-c1ccccc1O	-5.25%	1.55%	-0.55%	-27.1%	-3.65%	4.8%
C/C=C/[C@@H]1[C@H]2C(=O)[C@]3(Cl)[C@@H](/C=C/C)[C@@H]3C(=O)[C@@]12Cl	5.05%	6.1%	6.45%	12.8%	10%	29.6%
O=C(COc1ccc(Cl)cc1)Nc1ccc(I)cc1	0.05%	-4.85%	0.6%	-5.15%	-1.45%	6.45%
